Measurements from PubChem BioAssay (NCATS).
Records with an inconclusive call do not appear. Calls of active or inactive are those of the source. Calls follow the shape of the dose curve; as a rule, active = well fitted curve in the direction sought with a large enough effect; inconclusive = small, poorly fitted or top-dose-only effect, or another doubt; inactive = no such curve, though single readings can be large; an effect the other way counts as inactive or inconclusive.

What was measured:
CRL-7250 = normal cell line; assay: Cytotoxic Profiling of Annotated Libraries Using Quantitative High-Throughput Screening (AID 1296008); details: Five cell lines viability, CellTiter-Glo ATP luminescence, 48-72 h; max response: stronger effect = lower value; also: nearly all actives have a fitted effect of over 60% in size
Method in brief: (§1)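 Cytotoxicity was measured as CellTiter-Glo ATP luminescence, read after 10 min at room temperature. Compound treatment of the cells lasted 48 or 72 hr at 37 degrees Celsius in a qHTS format.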

HaCat = assay: as above; details: Five cell lines viability, CellTiter-Glo ATP luminescence, 48-72 h; max response: stronger effect = lower value
Method in brief: as §1

KB-3-1 = assay: as above; details: Five cell lines viability, CellTiter-Glo ATP luminescence, 48-72 h; max response: stronger effect = lower value
Method in brief: as §1

NIH3T3 = assay: as above; details: Five cell lines viability, CellTiter-Glo ATP luminescence, 48-72 h; max response: stronger effect = lower value
Method in brief: as §1

C33A = assay: Primary qHTS to identify gynecologic anti-cancer compounds using libraries of approved drugs and bioactive compounds (AID 1345084); details: Gynecologic cancer cell panel viability, ATPlite luminescence, 48 h; series mostly up to 57.5 µM; also: nearly all actives have a fitted effect of over 55% in size
Method in brief: (§2)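 Cytotoxicity screen measuring ATP content by luciferase luminescence. Each compound is applied at five concentrations for 48 h at 37 C with 5% CO2.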

CAOV3 = assay: as above; details: Gynecologic cancer cell panel viability, ATPlite luminescence, 48 h; series mostly up to 57.5 µM
Method in brief: as §2

CASKI = assay: as above; details: Gynecologic cancer cell panel viability, ATPlite luminescence, 48 h; series mostly up to 57.5 µM
Method in brief: as §2

Es-2 = assay: as above; details: Gynecologic cancer cell panel viability, ATPlite luminescence, 48 h; series mostly up to 57.5 µM
Method in brief: as §2

HeLa = assay: as above; details: Gynecologic cancer cell panel viability, ATPlite luminescence, 48 h; series mostly up to 57.5 µM
Method in brief: as §2

Hek293T = assay: as above; details: Gynecologic cancer cell panel viability, ATPlite luminescence, 48 h, control line for the selectivity index; series mostly up to 57.5 µM
Method in brief: as §2

JEG-3 = assay: as above; details: Gynecologic cancer cell panel viability, ATPlite luminescence, 48 h; series mostly up to 57.5 µM
Method in brief: as §2

OV90 = assay: as above; details: Gynecologic cancer cell panel viability, ATPlite luminescence, 48 h; series mostly up to 57.5 µM
Method in brief: as §2

PA-1 = assay: as above; details: Gynecologic cancer cell panel viability, ATPlite luminescence, 48 h; series mostly up to 57.5 µM
Method in brief: as §2
% is scaled to controls: 0 for no effect and ±100 for the full control effect.

CCOc1ccc(-n2c([C@@H](C)N(Cc3cccnc3)C(=O)Cc3ccc(OC(F)(F)F)cc3)nc3ncccc3c2=O)cc1
inactive: max response (CRL-7250) 0.299% | max response (HaCat) -4.53% | max response (KB-3-1) 4.98% | max response (NIH3T3) -0.198% | Potency (C33A) | Potency (CAOV3) | Potency (CASKI) | Potency (Es-2) | Potency (HeLa) | Potency (Hek293T) | Potency (JEG-3) | Potency (OV90) | Potency (PA-1)

N#Cc1cccc(C(=O)Nc2cc(-c3ccccc3)nn2-c2ccccc2)c1
inactive: max response (CRL-7250) 1.2% | max response (HaCat) 1.42% | max response (KB-3-1) -17% | max response (NIH3T3) -3.88% | Potency (C33A) | Potency (CAOV3) | Potency (CASKI) | Potency (Es-2) | Potency (HeLa) | Potency (Hek293T) | Potency (JEG-3) | Potency (OV90) | Potency (PA-1)

O=C(C(Cc1cccc(C(F)(F)F)c1)NS(=O)(=O)c1cc(F)c2c(c1)CCNC2)N1CCCC1 (configuration not stated)
inactive: max response (CRL-7250) -1.14% | max response (HaCat) -1.4% | max response (KB-3-1) -6.26% | max response (NIH3T3) 1.31% | Potency (C33A) | Potency (CAOV3) | Potency (CASKI) | Potency (Es-2) | Potency (HeLa) | Potency (Hek293T) | Potency (JEG-3) | Potency (OV90) | Potency (PA-1)

CC(C)(C)OC(=O)c1ncn2c1C(C)(C)Nc1ccccc1-2
inactive: outcome (CRL-7250) | max response (HaCat) 2.2% | max response (KB-3-1) 0.574% | max response (NIH3T3) 0.0612% | Potency (C33A) | Potency (CAOV3) | Potency (CASKI) | Potency (Es-2) | Potency (HeLa) | Potency (Hek293T) | Potency (JEG-3) | Potency (OV90) | Potency (PA-1)

CCC[C@H](N[C@H]1CCc2cc(F)cc(F)c2C1)C(=O)Nc1cn(C(C)(C)CNCC(C)(C)C)cn1
inactive: max response (CRL-7250) 4.72% | max response (HaCat) -2.54% | max response (KB-3-1) -17.7% | max response (NIH3T3) -10.9% | Potency (C33A) | Potency (CAOV3) | Potency (CASKI) | Potency (Es-2) | Potency (HeLa) | Potency (Hek293T) | Potency (JEG-3) | Potency (OV90) | Potency (PA-1)

C=C(C(=O)O)[C@@H]1CC=C(CCC(C)=O)[C@@H](C)CC1
inactive: max response (CRL-7250) -0.888% | max response (HaCat) -4.33% | max response (KB-3-1) -14.7% | max response (NIH3T3) -3.55% | Potency (C33A) | Potency (CAOV3) | Potency (CASKI) | Potency (Es-2) | Potency (HeLa) | Potency (Hek293T) | Potency (JEG-3) | Potency (OV90) | Potency (PA-1)

CC(C)/C=C1\NC(=O)C(C(C)C)n2c1nc1ccccc1c2=O (configuration not stated)
inactive: max response (CRL-7250) 2.92% | max response (HaCat) -9.75% | max response (KB-3-1) -2.24% | max response (NIH3T3) -0.19% | Potency (C33A) | Potency (CAOV3) | Potency (CASKI) | Potency (Es-2) | Potency (HeLa) | Potency (Hek293T) | Potency (JEG-3) | Potency (OV90) | Potency (PA-1)

C[C@@H]1C[C@H]2O[C@@]3(O[C@@H]2C(C)(C)O)C(O)[C@@]2(C)C4CCC5C(C)(C)[C@@H](O[C@H]6OC[C@H](O)[C@@H](O)[C@@H]6O)CC[C@@]56C[C@@]46CC[C@]2(C)C13 (some centres not stated)
inactive: max response (CRL-7250) 1.57% | max response (HaCat) -16.2% | max response (KB-3-1) -6.46% | max response (NIH3T3) -0.0399% | Potency (C33A) | Potency (CAOV3) | Potency (CASKI) | Potency (Es-2) | Potency (HeLa) | Potency (Hek293T) | Potency (JEG-3) | Potency (OV90) | Potency (PA-1)

C[C@@H](NC(=O)[C@H](O)c1cc(F)cc(F)c1)C(=O)N[C@@H]1C(=O)N(C)c2ccccc2-c2ccccc21
inactive: max response (CRL-7250) 0.116% | max response (HaCat) -11.4% | max response (KB-3-1) 5.92% | max response (NIH3T3) -0.195% | Potency (C33A) | Potency (CAOV3) | Potency (CASKI) | Potency (Es-2) | Potency (HeLa) | Potency (Hek293T) | Potency (JEG-3) | Potency (OV90) | Potency (PA-1)

COc1ccc(C2(N(C)C(=O)c3ccc(NC(=O)c4ccco4)cc3)CCOCC2)cc1
inactive: max response (CRL-7250) -25.1% | max response (HaCat) -27.5% | max response (KB-3-1) -3.65% | max response (NIH3T3) -15.7% | Potency (C33A) | Potency (CAOV3) | Potency (CASKI) | Potency (Es-2) | Potency (HeLa) | Potency (Hek293T) | Potency (JEG-3) | Potency (OV90) | Potency (PA-1)

CNC(=O)c1ccc2c(c1)CCO[C@H]2CCN1CCN(c2ccc(OC)cc2)CC1
inactive: max response (CRL-7250) 1.26% | max response (HaCat) -0.835% | max response (KB-3-1) -8.62% | max response (NIH3T3) 2.66% | Potency (C33A) | Potency (CAOV3) | Potency (CASKI) | Potency (Es-2) | Potency (HeLa) | Potency (Hek293T) | Potency (JEG-3) | Potency (OV90) | Potency (PA-1)

COC1CC(=O)C23C(=O)NC(CC(C)C)C2C(C)C(C)=CC3/C=C(\C)CCCC1O (configuration not stated)
inactive: max response (CRL-7250) -6.23% | max response (HaCat) 3.61% | max response (KB-3-1) 1.14% | max response (NIH3T3) -14.9% | Potency (C33A) | Potency (CAOV3) | Potency (CASKI) | Potency (Es-2) | Potency (HeLa) | Potency (Hek293T) | Potency (JEG-3) | Potency (OV90) | Potency (PA-1)

COc1ccc(C2Oc3c(OC)cc(CCCO)cc3C2COC2OC(CO)C(O)C(O)C2O)cc1OC (configuration not stated)
inactive: outcome (CRL-7250) | max response (HaCat) 1.52% | max response (KB-3-1) -12.2% | max response (NIH3T3) -1.06% | Potency (C33A) | Potency (CAOV3) | Potency (CASKI) | Potency (Es-2) | Potency (HeLa) | Potency (Hek293T) | Potency (JEG-3) | Potency (OV90) | Potency (PA-1)

CCCC(CCC)C(=O)NCc1ccc2c(cnn2-c2ccccc2OC)c1
inactive: max response (CRL-7250) -29.2% | max response (HaCat) 3.89% | max response (KB-3-1) -13.4% | max response (NIH3T3) 0.011% | Potency (C33A) | Potency (CAOV3) | Potency (CASKI) | Potency (Es-2) | Potency (HeLa) | Potency (Hek293T) | Potency (JEG-3) | Potency (OV90) | Potency (PA-1)
